Experimental data from ChEMBL document CHEMBL3433997, “St. Jude Leishmania screening dataset” (2016).

These compounds were tested against Solute carrier family 2, facilitated glucose transporter member 1 (Homo sapiens) (UniProt P11166) (assay: ST_JUDE_LEISH: Cytotoxicity at 2uM final concentration against transgenic Leishmania Mexicana promastigotes LmGLUT1 that are glucose transport deficient and complemented with the human glucose transporter GLUT1. Activity is measured by DNA content using SYBR green in vitro).
Format: functional

Sequence of Solute carrier family 2, facilitated glucose transporter member 1 (Homo sapiens) (P11166 whole entry): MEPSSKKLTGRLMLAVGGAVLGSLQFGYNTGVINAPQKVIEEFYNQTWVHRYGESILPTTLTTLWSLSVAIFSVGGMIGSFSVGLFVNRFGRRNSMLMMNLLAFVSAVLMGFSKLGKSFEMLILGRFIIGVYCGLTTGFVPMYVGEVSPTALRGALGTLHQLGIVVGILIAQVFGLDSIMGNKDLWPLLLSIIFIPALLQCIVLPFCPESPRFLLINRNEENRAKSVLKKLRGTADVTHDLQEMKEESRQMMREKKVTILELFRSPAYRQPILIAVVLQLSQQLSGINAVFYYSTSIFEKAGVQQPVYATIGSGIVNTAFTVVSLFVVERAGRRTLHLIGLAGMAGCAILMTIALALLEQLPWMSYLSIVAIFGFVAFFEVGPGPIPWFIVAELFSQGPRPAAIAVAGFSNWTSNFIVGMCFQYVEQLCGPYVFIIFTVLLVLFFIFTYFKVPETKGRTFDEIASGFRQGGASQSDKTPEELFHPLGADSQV

Compound | inhibition [%]
Cc1cc(N[C@@H](CC(C)C)C(=O)Nc2ccccc2)nc(NCCc2ccc(F)cc2)n1 | 4.85
CC(C)CC(=O)N(Cc1ccc(-c2ccc(CNC3Cc4ccccc4C3)cc2)cc1)C1CCNCC1 | 8.37
CC1CCCN(c2ccc(NC(=O)c3cccs3)cc2[N+](=O)[O-])C1 (stereo not given) | 1.22
Oc1ccc(CCNCCCCCCNCCc2ccc(Cl)c3ccccc23)cc1O | -0.26
COc1cc(OC)cc(-c2nc3ccc(OCCN(C)C)c(C#N)c3[nH]2)c1 | 0.95
c1ccc2c(NCCc3c[nH]cn3)c3ccccc3nc2c1 | 0.58
CN1CCN(c2ccnc3ccc(NC(=O)Cc4ccc(-c5ccncc5)c5ccccc45)cc23)CC1 | -3.69
CC(C)(C)c1ccc(CN2CCC(NC(=O)c3ccc(-c4cccc(C(F)(F)F)c4)s3)CC2)cc1 | 1.56
CCC(C)CC(=O)Nc1ccc(OC)c(S(=O)(=O)N[C@@H]2CCN(C#N)C2)c1 (stereo not given in full) | -0.28
O=[N+]([O-])c1cccc(NC(=S)N2CCCN(Cc3ccc(F)cc3F)CC2)c1 | 0.91
COc1ccc(-n2ccnc2SCC(=O)Nc2cc(C(F)(F)F)ccc2Cl)c(OC)c1 | 12.8
Cc1nc2nc(N)nc(N)c2c(C)c1Cc1ccccc1I | 9.13
COc1cc(CNC[C@@H](O)[C@H](Cc2ccccc2)NC(=O)c2cc(C3CCCC3)cc(N3CCCC3=O)c2)cc(OC)c1 | 2.44
CCNc1cc(C(=O)N[C@@H](Cc2ccccc2)[C@H](O)CN[C@H](C)C(C)(C)C)cc(N2CCCCS2(=O)=O)c1 | 2.2
N=C1NC(c2ccccc2)(c2ccccc2)C(=O)N1C1CCCCC1 | 3.46
Cn1cc(Br)c(-c2cccc(Nc3ccnc4cc(-c5nccs5)ccc34)c2)n1 | 3.67
Cn1cncc1CNCc1ccc(-c2cccc(-c3nc4ccccc4[nH]3)c2)cc1 | -1.06
O=C(Cn1c(SCc2cccc(F)c2F)cc(=O)c2ccccc21)N(CCc1c[nH]cn1)Cc1ccc(-c2ccc(C(F)(F)F)cc2)cc1 | 4.17
COc1cccc2cc(C(=O)N[C@@H](CC(C)C)C(=O)N[C@H](/C=N/NC(=O)OC(C)(C)C)CC(=O)OC(C)(C)C)oc12 | 4.66
COc1ccc(CCN2CCC(Nc3nc4ccccc4n3CCc3ccc(OC)cc3)CC2)cc1 | 4.38
NC(=O)c1ccccc1OCC(=O)Nc1cccc(-c2ccc(-c3nc4ccccc4[nH]3)cc2)c1 | 8.01
O=C(Nc1ccccc1)Nc1ccc(-n2ccc(C(F)(F)F)n2)cc1 | 2.55
Cc1cc(C)n2nc(C(=O)Nc3cc(C(F)(F)F)ccc3N3CCOCC3)nc2n1 | 3
O=C(Nc1cccc(C(F)(F)F)c1)NC1CCN(c2ccnc3cc(Cl)ccc23)CC1 | 1.6
Cc1cnc(Nc2ccccc2)nc1N[C@@H](CCCN)C(=O)Nc1ccccc1 | -1.01
